Test results published in PubChem BioAssay (Tox21).
Records with an inconclusive call do not appear. A call without a number means that no potency is given here. Values without a mark were called inactive. The source made the active and inactive calls. The call rests on the fitted dose curve; in most records, active means well fitted activation curve with a large enough effect in the repeat runs; inconclusive means weak or mixed curves; inactive means flat fitted curve, though single readings scatter.

Test: A CellTox Green Cytotoxicity Assay to monitor cytotoxicity in HepG2 cells - 8 hour (AID 1224890); further: nearly all actives have a fitted effect of over 45% in size
Settings: CellTox Green fluorescence; series mostly up to 76.8 µM
Source text: National Center for Advancing Translational Sciences [NCATS]
NIH Chemical Genomics Center [NCGC]
U.S. Environmental Protection Agency [EPA]
National Institutes of Environmental Health Sciences [NIEHS]
National Toxicology Program [NTP]
Cell-based models are critical for drug discovery. Determining the natural cytotoxic effects resulting from test compounds is an essential research activity. A CellTox Green Cytotoxicity Assay to monitor cytotoxicity in real time of continues cell culture during 40 hours of the compound treatment was used to screen Tox21 10K library compounds in HepG2 cells. CellTox Green Cytotoxicity Assay is a nonlytic, homogeneous, biofluorescent method to measure cytotoxicity in cell culture after experimental manipulation. The assay system uses a proprietary asymmetric cyanine dye that is excluded from viable cells but preferentially stains the dead cell's DNA. […] Viable cells produce no appreciable increases in fluorescence. Therefore, the fluorescence signal produced by the binding interaction with dead cell DNA is proportional to cytotoxicity.
The mixture of HepG2 cell suspension and reagents were dispensed at 600cells/6 ul/well in 1536-well tissue culture treated black solid bottom plates using a Multidrop dispenser. After the assay plates were incubated at a 37 C/5% CO2 incubator for 5 hours, 23 nL of compounds dissolved in DMSO, positive and negative controls was transferred to the assay plate by a pintool work station. The plates were incubated at 37 C for 40 hours. The fluorescence intensity were measured at 0h, 8h, 16h, 24h, 32h and 40h time points using ViewLux plate reader during compound treatment.

| Compound | Potency | cytotoxicity increase |
| --- | --- | --- |
| CC(C)CCCCCOC(=O)CS | inactive |  |
| CC(O)CN (stereo not given) | inactive |  |
| CCCCCCCCS | inactive |  |
| Cc1ccc2ccccc2c1[N+](=O)[O-] | inactive |  |
| CC(C)Cc1nccs1 | inactive |  |
| CC/C=C\CCO | inactive |  |
| CC(CN=Cc1ccccc1O)N=Cc1ccccc1O (stereo not given) | inactive |  |
| COc1cc(C)c(Cc2cnc(N)nc2N)cc1OC | inactive |  |
| CCOC(C)OCC | inactive |  |
| O=C(O)c1cc(C(=O)O)c(C(=O)O)cc1C(=O)O | inactive |  |
| O=c1c2ccccc2oc2ccccc12 | inactive |  |
| CC(=O)Oc1cccc2c1C(=O)c1c(OC(C)=O)cc(C(=O)O)cc1C2=O | inactive |  |
| Sc1nc(S)nc(S)n1 | inactive |  |
| CC(C)(C)NCC(O)COc1ccc(NC(=O)NC2CCCCC2)cc1 (stereo not given) | inactive |  |
| C1CCN(CN2CCCCC2)CC1 | inactive |  |
| COC=O |  | -0.393% [at 6.97 µM] |
| O=C(NC1CCN(CCc2c[nH]c3ccccc23)CC1)c1ccccc1 | inactive |  |
| O=C(O)c1ccc(O)c(O)c1 | inactive |  |
| C=CC(C)CCC=C(C)C (stereo not given) | inactive |  |
| CC(C)(O)C(=O)O | inactive |  |

| Compound | Potency | cytotoxicity increase |
| --- | --- | --- |
| CC(C)(C)c1ccc(CCC=O)cc1 | inactive |  |
| C[C@H](CN1CCCC1)C(=O)c1ccc(C(F)(F)F)cc1 | inactive |  |
| CCCCCCCCCCCC(=O)OCC | inactive |  |
| CC(COc1ccccc1)NC(C)C(O)c1ccc(O)cc1 (stereo not given) | inactive |  |
| Clc1nc2ccccc2nc1Cl | inactive |  |
| C/C=C1\[C@H]2C=C(C)C[C@]1(N)c1ccc(=O)[nH]c1C2 | inactive |  |
| CCCc1nc(C)c2c(=O)[nH]c(-c3cc(S(=O)(=O)N4CCN(CC)CC4)ccc3OCC)nn12 | inactive |  |
| C1=COCCC1 | inactive |  |
| CCCCCCCCOCCCN | inactive |  |
| CC(C)CC(C)(C)C | inactive |  |
| CCCC(=O)OCc1ccccc1 | inactive |  |
| O=C(Nc1ccc2c(c1)Cc1ccccc1-2)C(F)(F)F | inactive |  |
| O=C1c2ccccc2C(=O)c2c1ccc(O)c2O | inactive |  |
| O=[N+]([O-])c1cccc(I)c1 | inactive |  |
| CCC(C)C1N=C(C)C(C)S1 (stereo not given) | inactive |  |
| OCC(O)c1ccccc1 (stereo not given) | inactive |  |
| C=CC(=O)NC(C)(C)C | inactive |  |
| CC(C)(C)N | inactive |  |
| CC1(C)CC(O)CC(C)(C)N1[O] | inactive |  |
| CC(C)NC(=O)c1ccccc1N | inactive |  |
